Test results published in the supplement of paper PMC8728848.
This is one part of a sample in which the strongest signals are shown more often than they occur.

Key:
Test in all cases: glycan array binding signal (z-score within array); higher = stronger binding
Conditions in all cases: glycan notation: IUPAC condensed, linker removed
[1] = target: Gal(b1-4)GlcNAc(b1-3)Gal(b1-4)GlcNAc(b1-3)Gal(b1-4)GlcNAc(b1-3)Gal(b1-4)GlcNAc(b1-3)Gal(b1-4)GlcNAc(b1-2)Man(a1-3)[Gal(b1-4)GlcNAc(b1-3)Gal(b1-4)GlcNAc(b1-3)Gal(b1-4)GlcNAc(b1-3)Gal(b1-4)GlcNAc(b1-3)Gal(b1-4)GlcNAc(b1-2)Man(a1-6)]Man(b1-4)GlcNAc(b1-4)[Fuc(a1-6)]GlcNAc
Summary of the method: (§1)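 Columns mapping to the same glycan were averaged after glycan names were converted to IUPAC-condensed notation. The data come from 3228 arrays in the Consortium for Functional Glycomics database, limited to those with an available protein sequence. Binding is reported as a within-array Z-score averaged across arrays of one protein sequence and across linkers.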

[2] = target: Gal(b1-4)GlcNAc(b1-3)Gal(b1-4)GlcNAc(b1-3)Gal(b1-4)GlcNAc(b1-3)Gal(b1-4)GlcNAc(b1-3)Gal(b1-4)GlcNAc(b1-2)[Gal(b1-4)GlcNAc(b1-3)Gal(b1-4)GlcNAc(b1-3)Gal(b1-4)GlcNAc(b1-3)Gal(b1-4)GlcNAc(b1-3)Gal(b1-4)GlcNAc(b1-6)]Man(a1-6)[Gal(b1-4)GlcNAc(b1-3)Gal(b1-4)GlcNAc(b1-3)Gal(b1-4)GlcNAc(b1-3)Gal(b1-4)GlcNAc(b1-3)Gal(b1-4)GlcNAc(b1-2)Man(a1-3)]Man(b1-4)GlcNAc(b1-4)[Fuc(a1-6)]GlcNAc
Summary of the method: as §1

[3] = target: Gal(b1-4)GlcNAc(b1-3)Gal(b1-4)GlcNAc(b1-3)Gal(b1-4)GlcNAc(b1-3)Gal(b1-4)GlcNAc(b1-3)Gal(b1-4)GlcNAc(b1-3)Gal(b1-4)GlcNAc(b1-2)Man(a1-3)[Gal(b1-4)GlcNAc(b1-3)Gal(b1-4)GlcNAc(b1-3)Gal(b1-4)GlcNAc(b1-3)Gal(b1-4)GlcNAc(b1-3)Gal(b1-4)GlcNAc(b1-3)Gal(b1-4)GlcNAc(b1-2)Man(a1-6)]Man(b1-4)GlcNAc(b1-4)GlcNAc
Summary of the method: as §1

[4] = target: Gal(b1-4)GlcNAc(b1-6)GalNAc
Summary of the method: as §1

GalNAc6S(b1-4)GlcNAc = target: GalNAc6S(b1-4)GlcNAc
Summary of the method: as §1

[5] = target: GlcNAc(a1-4)Gal(b1-4)GlcNAc
Summary of the method: as §1

[6] = target: GlcNAc(b1-2)[GlcNAc(b1-4)]Man(a1-3)[GlcNAc(b1-4)][GlcNAc(b1-2)[GlcNAc(b1-6)]Man(a1-6)]Man(b1-4)GlcNAc(b1-4)GlcNAc
Summary of the method: as §1

[7] = target: GlcNAc(b1-2)[GlcNAc(b1-6)]Man(a1-6)[GlcNAc(b1-4)][GlcNAc(b1-2)Man(a1-3)]Man(b1-4)GlcNAc(b1-4)GlcNAc
Summary of the method: as §1

GlcNAc(b1-3)Gal(b1-4)Glc = target: GlcNAc(b1-3)Gal(b1-4)Glc
Summary of the method: as §1

[8] = target: GlcNAc(b1-3)Gal(b1-4)GlcNAc(b1-3)Gal(b1-4)GlcNAc(b1-3)Gal(b1-4)GlcNAc(b1-2)Man(a1-3)[GlcNAc(b1-3)Gal(b1-4)GlcNAc(b1-3)Gal(b1-4)GlcNAc(b1-3)Gal(b1-4)GlcNAc(b1-2)Man(a1-6)]Man(b1-4)GlcNAc(b1-4)[Fuc(a1-6)]GlcNAc
Summary of the method: as §1

[9] = target: GlcNAc(b1-3)Gal(b1-4)GlcNAc(b1-3)Gal(b1-4)GlcNAc(b1-3)Gal(b1-4)GlcNAc(b1-3)Gal(b1-4)GlcNAc(b1-2)Man(a1-3)[GlcNAc(b1-3)Gal(b1-4)GlcNAc(b1-3)Gal(b1-4)GlcNAc(b1-3)Gal(b1-4)GlcNAc(b1-3)Gal(b1-4)GlcNAc(b1-2)Man(a1-6)]Man(b1-4)GlcNAc(b1-4)GlcNAc
Summary of the method: as §1

[10] = target: GlcNAc(b1-3)Gal(b1-4)GlcNAc(b1-3)Gal(b1-4)GlcNAc(b1-3)Gal(b1-4)GlcNAc(b1-3)Gal(b1-4)GlcNAc(b1-2)Man(a1-3)[GlcNAc(b1-3)Gal(b1-4)GlcNAc(b1-3)Gal(b1-4)GlcNAc(b1-3)Gal(b1-4)GlcNAc(b1-3)Gal(b1-4)GlcNAc(b1-2)Man(a1-6)]Man(b1-4)GlcNAc(b1-4)[Fuc(a1-6)]GlcNAc
Summary of the method: as §1

[11] = target: GlcNAc(b1-3)Gal(b1-4)GlcNAc(b1-3)Gal(b1-4)GlcNAc(b1-3)Gal(b1-4)GlcNAc(b1-3)Gal(b1-4)GlcNAc(b1-2)[GlcNAc(b1-3)Gal(b1-4)GlcNAc(b1-3)Gal(b1-4)GlcNAc(b1-3)Gal(b1-4)GlcNAc(b1-3)Gal(b1-4)GlcNAc(b1-6)]Man(a1-6)[GlcNAc(b1-3)Gal(b1-4)GlcNAc(b1-3)Gal(b1-4)GlcNAc(b1-3)Gal(b1-4)GlcNAc(b1-3)Gal(b1-4)GlcNAc(b1-2)Man(a1-3)]Man(b1-4)GlcNAc(b1-4)[Fuc(a1-6)]GlcNAc
Summary of the method: as §1

[12] = target: Man(a1-2)Man(a1-3)[Man(a1-6)]Man(a1-6)[Man(a1-2)Man(a1-3)]Man(b1-4)GlcNAc(b1-4)GlcNAc
Summary of the method: as §1

[13] = target: Neu5Ac(a2-3)Gal(b1-4)GlcNAc6S
Summary of the method: as §1

[14] = target: Neu5Ac(a2-3)[Neu5Ac(a2-6)]GalNAc
Summary of the method: as §1

[15] = target: Neu5Ac(a2-6)Gal(b1-4)GlcNAc
Summary of the method: as §1

[16] = target: Neu5Ac(a2-6)Gal(b1-4)GlcNAc(b1-2)[Neu5Ac(a2-6)Gal(b1-4)GlcNAc(b1-4)]Man(a1-3)[GlcNAc(b1-4)][Neu5Ac(a2-6)Gal(b1-4)GlcNAc(b1-4)Man(a1-6)]Man(b1-4)GlcNAc(b1-4)GlcNAc
Summary of the method: as §1

[17] = target: Neu5Ac(a2-6)Gal(b1-4)GlcNAc(b1-3)Gal(b1-4)GlcNAc
Summary of the method: as §1

[18] = target: Neu5Ac(a2-6)Gal(b1-4)GlcNAc(b1-3)Gal(b1-4)GlcNAc(b1-3)Gal(b1-4)GlcNAc
Summary of the method: as §1

[19] = target: Neu5Ac(a2-6)Gal(b1-4)GlcNAc(b1-3)Gal(b1-4)GlcNAc(b1-3)[Neu5Ac(a2-6)Gal(b1-4)GlcNAc(b1-3)Gal(b1-4)GlcNAc(b1-6)]GalNAc
Summary of the method: as §1

[20] = target: Neu5Ac(a2-8)Neu5Ac(a2-3)Gal(b1-4)Glc
Summary of the method: as §1

[21] = target: Neu5Ac(a2-8)Neu5Ac(a2-8)Neu5Ac(a2-3)Gal(b1-4)Glc
Summary of the method: as §1

[22] = target: Neu5Gc(a2-3)Gal(b1-4)[Fuc(a1-3)]GlcNAc
Summary of the method: as §1

Neu5Gc(a2-6)GalNAc = target: Neu5Gc(a2-6)GalNAc
Summary of the method: as §1

B1: DrGal3 (Danio rerio) (protein)
chain: MDLSDALDAPPQQNNQQAGGPVWPGQPANPVWPGQPANPTWPGQPNQPAWPGQPNQQWPGQPGQPTAPGWPGPAPQTGPYGAPGQAPQVLTVPLDFPLQNGAYNKMLITINGEVKPNAKQFTVNLRRGNDIAFHINPRFSEGGKPVIVRNSMIGNNWGREERELPSFPFVPGKPFEMKILITDTEYKVAVNKSHLLEFKHRVFELNQITGLSIYNDVTLSTVNVETLQ
[1]
  glycan array binding signal (z-score): 4.37
[2]
  glycan array binding signal (z-score): 5.52
[3]
  glycan array binding signal (z-score): 5.72
[4]
  glycan array binding signal (z-score): -0.192
GalNAc6S(b1-4)GlcNAc
  glycan array binding signal (z-score): -0.282
[5]
  glycan array binding signal (z-score): -0.256
[6]
  glycan array binding signal (z-score): -0.297
[7]
  glycan array binding signal (z-score): -0.243
GlcNAc(b1-3)Gal(b1-4)Glc
  glycan array binding signal (z-score): -0.284
[8]
  glycan array binding signal (z-score): 6.12
[9]
  glycan array binding signal (z-score): 5.4
[10]
  glycan array binding signal (z-score): 5.55
[11]
  glycan array binding signal (z-score): 3.29
[12]
  glycan array binding signal (z-score): -0.249
[13]
  glycan array binding signal (z-score): -0.189
[14]
  glycan array binding signal (z-score): -0.275
[15]
  glycan array binding signal (z-score): -0.257
[16]
  glycan array binding signal (z-score): -0.234
[17]
  glycan array binding signal (z-score): -0.25
[18]
  glycan array binding signal (z-score): 0.971
[19]
  glycan array binding signal (z-score): -0.107
[20]
  glycan array binding signal (z-score): -0.271
[21]
  glycan array binding signal (z-score): -0.195
[22]
  glycan array binding signal (z-score): -0.086
Neu5Gc(a2-6)GalNAc
  glycan array binding signal (z-score): -0.254
